# Sampled rows, rich in hits. Any-hit rate of the full collection: about 1.5%.
# GLD-1 TGE inh: GLD-1-TGE RNA interaction inhibition (C. elegans) | Q17339 | purified GLD-1 + fluorescein TGE RNA, fluorescence polarization | inhibition, % at 5.96 µM | AID 2280 | 320,000 tested, 0.44% active;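 active = percent inhibition above a per-plate cutoff, the plate mean of test compounds plus 3 SD, cut at about 30% in these data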;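 also: 0% = DMSO wells with GLD-1 and probe and 100% = wells lacking GLD-1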
# Bcl-xL primary: inhibitors of human Bcl-xL. Q07817. GST-Bcl-xL / FITC-Bim BH3 peptide fluorescence polarization. inhibition, % at 10.9 µM. 320,000 tested, 0.7% active. AID 2129;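 active = inhibition above the mean of all tested compounds plus 3 SD, cutoff set per campaign, cut at about 30% in these data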;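 also: 0% = DMSO wells and 100% = unlabeled Bim-BH3 peptide competitor; inhibitors lower millipolarization by displacing the labeled peptide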
# E coli Lon inh: inhibits E. coli Lon protease; purified E. coli Lon protease, fluorescence polarization; P0A9M0; 360,000 tested, 0.42% active; inhibition, % at 7.94 µM; in the data active = inhibition above about 13%, passing the limit was not always enough;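 also: 0% = enzyme with probe and DMSO and 100% = no enzyme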
# Target sequence (P0A9M0 whole entry, looked up): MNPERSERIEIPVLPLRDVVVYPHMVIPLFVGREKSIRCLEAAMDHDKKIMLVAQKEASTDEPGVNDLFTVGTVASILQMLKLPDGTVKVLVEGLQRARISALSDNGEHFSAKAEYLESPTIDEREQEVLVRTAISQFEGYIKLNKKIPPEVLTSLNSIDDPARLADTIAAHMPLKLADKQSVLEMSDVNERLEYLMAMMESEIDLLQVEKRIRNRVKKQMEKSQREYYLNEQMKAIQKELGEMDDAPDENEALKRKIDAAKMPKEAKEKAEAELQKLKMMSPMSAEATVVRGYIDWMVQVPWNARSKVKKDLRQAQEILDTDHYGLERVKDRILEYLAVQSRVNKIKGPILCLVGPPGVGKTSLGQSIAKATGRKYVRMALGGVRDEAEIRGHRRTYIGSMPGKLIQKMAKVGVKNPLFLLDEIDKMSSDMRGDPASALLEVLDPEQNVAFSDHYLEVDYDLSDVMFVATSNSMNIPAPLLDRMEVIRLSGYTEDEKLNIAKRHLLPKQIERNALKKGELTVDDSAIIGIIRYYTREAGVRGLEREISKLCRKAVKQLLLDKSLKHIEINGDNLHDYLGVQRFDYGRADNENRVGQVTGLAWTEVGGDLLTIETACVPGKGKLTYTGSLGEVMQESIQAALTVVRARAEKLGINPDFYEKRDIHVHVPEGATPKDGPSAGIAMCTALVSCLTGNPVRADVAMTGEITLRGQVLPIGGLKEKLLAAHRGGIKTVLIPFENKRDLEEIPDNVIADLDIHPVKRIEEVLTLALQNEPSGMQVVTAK
# MEX-5 binding: C. elegans MEX-5 TCR-2 RNA binding activity; activity score (negative = inhibition of binding), % at 10 µM; 300,000 tested, 0.38% active; MEX-5/FITC-TCR2 RNA binding, fluorescence polarization; hits give low values; Q9XUB2; AID 1832;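 active = inhibition past about -25% in most replicates, and total fluorescence under double the plate's negative control median, limit read from the data; inconclusive = replicates evenly split on the limit, or fluorescence at least double controls; inactive = too little inhibition in most replicates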;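 also: 0% = DMSO and -100% = 5 µM competing unlabeled TCR2 RNA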
# EBV gp42 inh: blocks Epstein-Barr virus glycoprotein 42 binding | Fluorescence polarization binding assay, mP read-out | inhibition, % (tested at 21.74 µM) | 220,000 tested, 0.42% active; in the data active = inhibition above about 50%
# MCL1 BIM primary: inhibitors of human MCL1 binding to BIM-BH3 peptide; Q07820; 320,000 tested, 0.68% active; inhibition, % at 10.9 µM; GST-MCL1 / FITC-Bim-BH3 fluorescence polarization;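 active = inhibition above the mean inhibition of all tested compounds plus 3 SD, set per campaign, cut at about 40% in these data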;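 also: 0% = DMSO wells and 100% = unlabeled Bim-BH3 peptide control; higher means more loss of mP so more displacement of Bim peptide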
# Starred values were filed as active, the others as inactive; ? = inconclusive; · = no result shown.
SMILES,GLD-1 TGE inh,Bcl-xL primary,E coli Lon inh,MEX-5 binding,EBV gp42 inh,MCL1 BIM primary
C/C(CC(=O)Nc1ccc(N(C)C)cc1)=N\NC(=O)c1ccc([N+](=O)[O-])cc1Cl,-4,1,-3,0,-6,-2
COc1ccc(NC(=O)CN2C(=O)/C(=C3\SC(=S)N(C4CCS(=O)(=O)C4)C3=O)c3ccccc32)cc1 (stereo not given),-7,12,1,1,61*,13
O=C(CN1C(=O)S/C(=C\C=C\c2ccccc2)C1=O)Nc1ccccc1C(=O)O,2,13,-1,-5,-4,18
Cc1ccc(CSc2nnc3c(n2)OC2(Nc4ccccc4-3)C(=O)Nc3ccc(F)cc32)cc1 (stereo not given),3,5,-12,-1,151*,-1
COc1ccccc1C(=O)Nc1nnc(-c2ccccc2)s1,10,47*,2,2,·,-1
CCOC(=O)c1cnc(SCC(=O)Nc2nnc(CC)s2)nc1N,10,2,-10,1,-3,-1
CC(C)(C)c1ccc(OCC(=O)Nc2ccc3c4c(cccc24)C(=O)NC3=O)cc1,·,·,18,-7,57*,·
Cc1nc(OCC(=O)c2ccc(Cl)cc2)c(C#N)c2c1COC(C)(C)C2,2,4,-4,3,15,1
COc1ccc(N(CC(=O)Nc2ccc3c(c2)OCCO3)S(C)(=O)=O)c(OC)c1,5,3,-3,1,-17,1
NC(=O)/C(=C\c1ccco1)NC(=O)c1ccc(Br)o1,19,37*,-15,-6,·,42*
CCOC(=O)C1=C(C)OC(N)=C(C#N)C1c1ccc(C)s1 (stereo not given),22,31*,5,-2,3,30
CCN(CC)C(=O)CC(c1cc(OC)c(OC)c(OC)c1)c1c(OC)cc(OC)c2c(-c3ccccc3)cc(=O)oc12 (stereo not given),-9,6,-11,1,99*,37
Cc1ccc[n+](-c2nc3ccccc3nc2C(=C=[N-])C#N)c1,-22,6,-17,1,-7,-1
O=C(Nc1ccc2c(c1)OCCO2)c1ccccc1F,3,7,-9,-2,-33,1
CC1CC(C)CN(C(=O)Cn2nnc(-c3ccccc3)n2)C1 (stereo not given),2,9,4,0,·,7
O=C(Nc1nccs1)c1ccc(-c2ccc(Cl)cc2)o1,-2,1,7,-4,4,2
c1ccc2c(c1)nc(NCC1CCCO1)c1nnnn12 (stereo not given),11,40*,-37,4,27,27
CN(C)c1ccc(/C=C2\N=C(C(C)(C)C)OC2=O)cc1,-63,-16,-80,-43*,·,-30
Cc1snc2sc(C(=O)c3ccc(Br)cc3)c(N)c12,-6,5,-11,-18,9,6
COc1ccc(NC(=O)c2noc3c2CCC3)cc1,0,10,2,-3,31,36
Cc1cccc(CNC(=O)c2ccc3nc(Cc4ccccc4F)oc3c2)n1,-3,1,4,3,·,-5
Cc1ccc(-n2c(C)nc3c(cnn3-c3ccc(F)cc3)c2=O)cc1C,4,-6,1,0,-13,0
Cc1ccccc1C(=O)N1CCC(C(=O)Nc2ccc(S(=O)(=O)N3CCCC3)cc2)CC1,1,-2,0,0,-32,-2
O=C(N/N=C/c1cc(Br)cc(Br)c1O)c1ccncc1,31*,33*,·,-4,21,45*
CCCCCC(=O)N1C[C@H](n2cc(COC(=O)c3ccccc3)nn2)[C@@H](O)C[C@@H]1c1ccc(Cl)cc1,·,·,-4,·,·,·
SMILES,GLD-1 TGE inh,Bcl-xL primary,E coli Lon inh,MEX-5 binding,EBV gp42 inh,MCL1 BIM primary
O=C1C=C(O)c2c(O)cccc2C1=O,2,9,·,·,-15,16
CC1(OC(=O)c2ccc(Cl)nc2)C(=O)C=C2C=C3CCCN3C=C2C1=O (stereo not given),12,13,9,·,13,26
CCn1nc(C(=O)N2CCc3ccccc3C2)c2ccccc2c1=O,-7,-1,-6,0,-6,6
CCOc1ccc(N2CC(C(=O)N3CCCCC3)CC2=O)cc1 (stereo not given),1,4,4,-3,·,6
CCCn1c(=C(C#N)C#N)s/c(=C2\C=Cc3ccccc3N2CC)c1=O,·,·,-1,·,53*,·
CC1=NOC(=O)/C1=C\c1ccc(-c2cc(Cl)ccc2Cl)o1,1,3,-3,-2,95*,6
COC(=O)CCC(=O)OC1(C)C(=O)C2=CN(C3CC3)C(c3ccc(OC)cc3)=CC2=C(Br)C1=O (stereo not given),9,25,-14,-7,·,25
Cc1c(N=C2N=C(NC(=O)c3cccs3)c3ccccc32)c(=O)n(-c2ccccc2)n1C,-24,-30,-13,-16,125*,-38
CC1CCc2c(sc3nc(CN4CCOCC4)nc(NS(=O)(=O)c4cccc([N+](=O)[O-])c4)c23)C1 (stereo not given),1,-2,0,1,59*,4
CCOc1cc(/C=N/n2c(COc3ccccc3)n[nH]c2=S)ccc1O,-16,-8,-8,1,·,-19
CC(=O)c1cc2ccc(O)cc2oc1=O,25,48*,1,-2,32,37
COc1cc(Cl)cc(/C=N\NC(=O)c2ccc3c(c2)OCO3)c1O,·,·,-17,·,·,·
O=C(N/N=C/c1cc(Cl)cc([N+](=O)[O-])c1O)c1ccc2c(c1)OCO2,-3,7,-10,-31*,·,30
COc1ccccc1N1C(=O)C2CC(C)=C(C)CC2C1=O (stereo not given),-2,-1,-4,1,-6,4
Cc1cc(C)n(Cc2ccc(C(=O)N/N=C/c3ccc(-c4ccc([N+](=O)[O-])cc4)o3)o2)n1,-4,50*,-19,-3,·,43*
COC(=O)CCC(=O)OC1(C)C(=O)C=C2C=C(C3CC3)N(CCCCO)C=C2C1=O (stereo not given),16,22,-20,1,-2,19
COc1ccc(/C=C2\C(=O)NC(=S)N2C(=O)c2ccc(C)cc2)cc1,-24,-29,-71,-26*,-25,-53
Nc1nn(S(=O)(=O)c2ccccc2)cc1-c1ccc([N+](=O)[O-])cc1,1,6,-2,1,6,7
O=C(c1ccco1)[C@@H]1[C@@H]2C(=O)N(c3ccc(F)cc3)C(=O)[C@@H]2[C@H]2C=Cc3ccccc3N21,20,33*,-28,·,23,9
CCCCc1cn([C@@H](CCCCN)C(=O)N2CCNCC2)nn1,25,39*,11,-29*,32,36
CCOC(=O)N1CCC(Nc2nc3ccccc3nc2NS(=O)(=O)c2ccc(Cl)cc2)CC1,5,11,9,1,54*,12
COc1ccc(/C(O)=C/c2nc3ccccc3n(-c3ccccc3)c2=O)cc1,-33,-18,-33,?,59*,-29

# Screening results deposited in PubChem BioAssay by several laboratories.
